Experimental data from PubChem BioAssay.
Inconclusive results are not listed. The source made the active and inactive calls.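 How the source made its calls, unless noted: active means inhibition above the screen-wide mean plus 3 SD, about 51%; inactive means the rest.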

What was measured:
[1] = rapamycin-like changes in RPL19A-GFP expression – cell-based, S. cerevisiae, multiplex flow cytometry, primary screen (AID 1862; in the data active means percent of DMSO control GFP below about 86%;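 further: lower values mimic rapamycin by blocking the RPL19A rise seen in DMSO cells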); settings: S. cerevisiae RPL19A-GFP strain, flow cytometry fluorescence, 3 h; at 10 µM; stronger effect = lower value
[2] = TOR pathway GLN3 branch reporter MEP2-GFP changes – S. cerevisiae, multiplex flow cytometry, primary screen (AID 1867;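 active means GFP response, as percent of the DMSO control, above the screen-wide mean plus 3 SD, about 139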;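 further: median GFP channel fluorescence of barcode-gated MEP2-GFP cells measured by flow cytometry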); settings: S. cerevisiae MEP2-GFP strain, 3 h, at 10 µM, stronger effect = higher value, 100% means same as DMSO wells
[3] = TOR pathway RTG branch CIT2 reporter changes – S. cerevisiae, GFP fusion, multiplex flow cytometry, primary screen (AID 1870;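 active means percent response above a set limit, the screen-wide mean plus 3 SD, cut at about 130% in these data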;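 further: barcoded CIT2-GFP strain pooled with four other GFP strains with rapamycin as positive control; median GFP fluorescence per well over plate mean of DMSO wells so 100% = DMSO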); settings: S. cerevisiae CIT2-GFP expression, 3 h, at 10 µM, stronger effect = higher value
[4] = TOR pathway LAP4-GFP level changes – S. cerevisiae, multiplex flow cytometry, primary screen (AID 1873;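 active means GFP signal, as percent of the solvent control, above the screen mean plus 3 SD, about 149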); settings: S. cerevisiae LAP4-GFP expression, 3 h, at 10 µM, stronger effect = higher value
[5] = yeast AGP1-GFP level changes, GLN3 branch – cell-based, multiplex flow cytometry, S. cerevisiae, primary screen (AID 1887;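 active means GFP signal above the screen-wide mean plus 3 SD, that is over about 124.5% of the solvent control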;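 further: AGP1-GFP fusion strain of S. cerevisiae within a five-strain barcoded multiplex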); settings: 3 h, at 10 µM, stronger effect = higher value
[6] = reduced mouse 2C T cell binding to pMHC/ICAM-1 vesicles – MLPCN validation set, flow cytometry, LFA-1/ICAM-1 modulator project, pilot screen (AID 2523;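 active means response below a set limit, under 55% cells CD8-positive and vesicle-bound, and CD8 cells' 90th-percentile brightness under 279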;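 on vesicle binding response: mean PE anti-B7-1 fluorescence of CD8+ cells relative to row control; 100% = QL9-loaded vesicles with DMSO vehicle in the same plate row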); settings: 2C mouse CD8+ T cells, at 7 µM, stronger effect = lower value; double positive events: measured here: CD8+/vesicle+ event percentage
[7] = biological target: Integrin beta-1 (Homo sapiens) + Integrin alpha-4 (Homo sapiens) (UniProt P13612+P05556); assay: alpha4beta1 integrin LIBS antibody binding reduction – U937 cells, HUTS-21 mAb, flow cytometry, validation set, VLA-4 allosteric modulator project, pilot screen (AID 2674;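 active means inhibition above 50%, about 3 SD of the validation set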;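 further: antibody binding induced by the VLA-4 ligand LDV present at three times its Kd; 0% = LDV ligand with antibody and no compound and 100% = antibody without LDV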); settings: HUTS-21 LIBS mAb binding, at 6.7 µM, stronger effect = higher value, binding induced by LDV ligand
[8] = calorie-restriction mimetic ROS inhibitors, yeast – validation compound set, pilot screen (AID 2706;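 active means superoxide response below 65% of plate, a cut near 3 SD across the whole screen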;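 further: yeast exposed to compound for one week at 30 degrees C before staining; 100% = mean of all compound wells on the same plate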); settings: S. cerevisiae aging, superoxide DHE fluorescence; at 10 µM; stronger effect = lower value
[9] = biological target: Beta-adrenergic receptor kinase 1 (Homo sapiens) (UniProt P25098); assay: GRK2 binders displacing RNA aptamer, biochemical, validation, human GRK2, bead flow cytometry (AID 488806;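 active means aptamer binding inhibition above 30%, about 3 SD of noise from non-fluorescent compounds; inactive means inhibition at or below 30%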); settings: bead-bound GRK2, FAM-aptamer displacement, at 10 µM, stronger effect = higher value
[10] = biological target: Beta-2 adrenergic receptor (Homo sapiens) (UniProt P07550); assay: agonist-induced loss of surface beta2AR – cell-based, FAP fluorogen, flow cytometry, validation set, pilot screen (AID 504459;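 active means percent response above 42, roughly 3 SD of non-fluorescent test compounds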;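 further: agonist-driven loss of surface beta2AR via internalization measured by FAP dye flow cytometry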); settings: Am2.2-beta2AR cells, at 10 µM, stronger effect = higher value
[11] = biological target: AP-2 complex subunit beta (Homo sapiens) (UniProt P63010); assay: beta-arrestin/AP2 interaction blockers – biochemical, validation set, GST-AP2 beads, flow cytometry, pilot screen (AID 504541;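 active means inhibition above 54%, about 3 SD of non-fluorescent compounds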;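 further: AP2 carries R879A mutation and is captured from E. coli lysate; bead-bound FITC arrestin peptide fluorescence measuring arrestin peptide binding to AP2; 0% = DMSO wells and 100% = excess unlabeled arrestin peptide control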); settings: FITC arrestin peptide, at 10 µM, stronger effect = higher value, AP2 beta2 appendage fragment, R879A mutant
[12] = cytosolic pH regulators acting via V-ATPase – S. cerevisiae, pHLuorin, HTS validation (AID 504600; in the data active means response above about 15%;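 further: plate controls were DMSO for no effect and reference compound for full effect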); settings: V-ATPase proton transport, at 10 µM, stronger effect = higher value
[13] = test system: anti-desmoglein-3 scFv antibody binding to human DSG3; assay: blockers of pathogenic pemphigus antibody–desmoglein-3 binding – biochemical, validation compound set, bead-based, flow cytometry, pilot screen (AID 588368;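 active means binding below the plate cutoff, the plate median minus 3 SD, with a reading above zero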;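 further: signal is the median channel fluorescence of bead-bound GFP antibody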); settings: Protein G beads, DSG3-Fc, scFv-GFP binding, at 10 µM, stronger effect = lower value
[14] = Nile Red efflux blockade in pump-expressing yeast – validation compound set, multiplex, phenotypic, pilot screen (AID 588506;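 active means efflux inhibition above 0.42, the validation set average plus 4 SD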;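 further: Nile Red retained in cells so higher fluorescence means more efflux inhibition; 0 = negative control wells and 1 = enniatin B 25 µM full block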); settings: S. cerevisiae pump-expressing triplex, Nile Red efflux flow cytometry; at 10 µM; stronger effect = higher value; the pumps come from Candida albicans
[15] = biological target: ATP-binding cassette sub-family B member 6 (Homo sapiens) (UniProt Q9NP58); assay: blockers of ABCB6-driven porphyrin uptake – K562-ABCB6 cells, flow cytometry, validation set, pilot screen (AID 588550); settings: K562-ABCB6 porphyrin accumulation, 1 h, at 10 µM, stronger effect = higher value;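 further: 0% = DMSO wells and 100% = benzethonium chloride 70 µM positive control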
[16] = AML differentiation inducers, ER-HoxA9 marrow cells – cell-based, GFP/MAC1 double positive, flow cytometry, validation set, primary screen (AID 588685;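 active means differentiation response of at least 50%, scaled between solvent and reference control, from cells with both markers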;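 further: compound exposure lasts four days before antibody staining and flow analysis; 0% = DMSO wells and 100% = 5 µM fulvestrant positive control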); settings: stronger effect = higher value, normalized: vehicle 0, fulvestrant 100

Sequence of Beta-2 adrenergic receptor (Homo sapiens) (P07550 whole entry, looked up): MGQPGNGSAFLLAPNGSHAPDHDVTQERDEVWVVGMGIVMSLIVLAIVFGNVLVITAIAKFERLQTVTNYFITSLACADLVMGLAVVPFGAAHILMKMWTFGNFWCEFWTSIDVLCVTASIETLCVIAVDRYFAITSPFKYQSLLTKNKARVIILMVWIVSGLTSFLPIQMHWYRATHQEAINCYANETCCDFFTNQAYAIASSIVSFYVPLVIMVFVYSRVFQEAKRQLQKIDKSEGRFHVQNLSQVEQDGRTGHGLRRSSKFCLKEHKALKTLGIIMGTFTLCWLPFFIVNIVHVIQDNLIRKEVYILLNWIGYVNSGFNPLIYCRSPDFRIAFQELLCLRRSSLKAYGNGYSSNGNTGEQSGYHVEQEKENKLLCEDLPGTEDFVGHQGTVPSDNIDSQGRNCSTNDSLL
Sequence of Integrin beta-1 (Homo sapiens) + Integrin alpha-4 (Homo sapiens) (P05556 whole entry, looked up): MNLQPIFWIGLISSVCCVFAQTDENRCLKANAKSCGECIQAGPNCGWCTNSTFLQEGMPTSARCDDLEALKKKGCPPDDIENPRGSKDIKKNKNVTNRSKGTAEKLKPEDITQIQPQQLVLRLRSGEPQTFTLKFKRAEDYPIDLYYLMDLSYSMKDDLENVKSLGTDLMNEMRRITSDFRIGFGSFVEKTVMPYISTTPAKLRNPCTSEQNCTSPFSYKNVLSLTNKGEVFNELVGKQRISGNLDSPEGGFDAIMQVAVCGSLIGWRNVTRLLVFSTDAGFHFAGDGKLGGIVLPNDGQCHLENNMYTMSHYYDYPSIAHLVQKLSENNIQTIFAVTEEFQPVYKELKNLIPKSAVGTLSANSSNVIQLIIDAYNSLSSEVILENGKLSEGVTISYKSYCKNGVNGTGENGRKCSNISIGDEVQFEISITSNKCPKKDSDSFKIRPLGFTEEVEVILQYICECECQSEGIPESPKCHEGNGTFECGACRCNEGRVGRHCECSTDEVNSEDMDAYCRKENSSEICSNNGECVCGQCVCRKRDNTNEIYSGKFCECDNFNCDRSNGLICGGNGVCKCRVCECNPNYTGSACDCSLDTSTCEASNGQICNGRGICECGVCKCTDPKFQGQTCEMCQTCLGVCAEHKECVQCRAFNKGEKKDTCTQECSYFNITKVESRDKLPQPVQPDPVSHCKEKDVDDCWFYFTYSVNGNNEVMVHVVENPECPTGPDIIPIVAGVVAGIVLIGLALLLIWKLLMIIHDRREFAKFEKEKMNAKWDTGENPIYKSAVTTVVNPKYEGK
Sequence of Integrin beta-1 (Homo sapiens) + Integrin alpha-4 (Homo sapiens) (P13612 whole entry, looked up): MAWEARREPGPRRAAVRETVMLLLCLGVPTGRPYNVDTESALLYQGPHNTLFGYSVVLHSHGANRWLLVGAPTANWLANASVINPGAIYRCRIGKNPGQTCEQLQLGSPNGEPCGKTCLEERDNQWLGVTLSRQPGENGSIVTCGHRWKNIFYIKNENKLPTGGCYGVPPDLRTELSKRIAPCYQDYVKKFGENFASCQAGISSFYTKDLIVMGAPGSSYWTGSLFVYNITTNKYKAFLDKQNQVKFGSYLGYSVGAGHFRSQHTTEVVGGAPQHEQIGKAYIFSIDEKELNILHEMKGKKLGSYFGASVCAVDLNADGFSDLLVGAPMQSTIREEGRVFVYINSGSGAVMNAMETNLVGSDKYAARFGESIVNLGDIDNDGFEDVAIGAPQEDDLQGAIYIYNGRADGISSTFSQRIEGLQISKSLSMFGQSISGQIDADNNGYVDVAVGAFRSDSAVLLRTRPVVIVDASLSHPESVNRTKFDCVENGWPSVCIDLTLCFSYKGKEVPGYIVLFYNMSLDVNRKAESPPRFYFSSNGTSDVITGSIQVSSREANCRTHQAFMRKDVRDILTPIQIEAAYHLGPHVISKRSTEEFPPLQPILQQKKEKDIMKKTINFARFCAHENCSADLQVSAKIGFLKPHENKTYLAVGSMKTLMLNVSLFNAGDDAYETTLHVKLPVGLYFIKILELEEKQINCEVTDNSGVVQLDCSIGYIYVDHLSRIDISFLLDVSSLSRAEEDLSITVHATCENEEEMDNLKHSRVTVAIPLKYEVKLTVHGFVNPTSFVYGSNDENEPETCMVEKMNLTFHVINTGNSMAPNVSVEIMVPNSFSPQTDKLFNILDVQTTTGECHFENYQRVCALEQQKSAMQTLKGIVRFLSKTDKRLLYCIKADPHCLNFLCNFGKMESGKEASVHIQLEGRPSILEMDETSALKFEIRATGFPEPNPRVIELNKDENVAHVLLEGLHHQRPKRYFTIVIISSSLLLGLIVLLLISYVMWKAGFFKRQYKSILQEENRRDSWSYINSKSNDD
Sequence of ATP-binding cassette sub-family B member 6 (Homo sapiens) (Q9NP58 whole entry, looked up): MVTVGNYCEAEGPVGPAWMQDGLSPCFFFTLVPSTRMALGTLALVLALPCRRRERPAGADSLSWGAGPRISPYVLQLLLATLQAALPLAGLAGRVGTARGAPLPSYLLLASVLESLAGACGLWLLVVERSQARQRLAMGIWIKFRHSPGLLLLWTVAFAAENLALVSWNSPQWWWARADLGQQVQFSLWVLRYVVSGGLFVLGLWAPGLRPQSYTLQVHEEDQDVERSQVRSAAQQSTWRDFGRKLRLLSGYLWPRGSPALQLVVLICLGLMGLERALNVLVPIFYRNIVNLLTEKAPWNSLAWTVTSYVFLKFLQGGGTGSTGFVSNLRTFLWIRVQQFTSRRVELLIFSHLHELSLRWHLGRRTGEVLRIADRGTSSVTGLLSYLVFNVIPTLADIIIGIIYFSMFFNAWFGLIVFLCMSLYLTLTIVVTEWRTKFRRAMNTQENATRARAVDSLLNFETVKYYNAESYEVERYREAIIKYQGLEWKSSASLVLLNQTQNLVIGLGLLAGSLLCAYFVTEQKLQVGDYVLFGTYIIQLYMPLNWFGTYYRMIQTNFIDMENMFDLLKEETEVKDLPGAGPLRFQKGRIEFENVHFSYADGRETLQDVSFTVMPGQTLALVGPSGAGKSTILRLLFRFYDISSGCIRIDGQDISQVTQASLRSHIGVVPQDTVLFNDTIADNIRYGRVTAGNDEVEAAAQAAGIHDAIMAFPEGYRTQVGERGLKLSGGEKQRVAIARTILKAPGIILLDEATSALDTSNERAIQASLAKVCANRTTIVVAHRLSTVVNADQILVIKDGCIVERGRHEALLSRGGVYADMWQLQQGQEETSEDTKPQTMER
Sequence of AP-2 complex subunit beta (Homo sapiens) (P63010 whole entry, looked up, the tested form may be a part, one chain of several): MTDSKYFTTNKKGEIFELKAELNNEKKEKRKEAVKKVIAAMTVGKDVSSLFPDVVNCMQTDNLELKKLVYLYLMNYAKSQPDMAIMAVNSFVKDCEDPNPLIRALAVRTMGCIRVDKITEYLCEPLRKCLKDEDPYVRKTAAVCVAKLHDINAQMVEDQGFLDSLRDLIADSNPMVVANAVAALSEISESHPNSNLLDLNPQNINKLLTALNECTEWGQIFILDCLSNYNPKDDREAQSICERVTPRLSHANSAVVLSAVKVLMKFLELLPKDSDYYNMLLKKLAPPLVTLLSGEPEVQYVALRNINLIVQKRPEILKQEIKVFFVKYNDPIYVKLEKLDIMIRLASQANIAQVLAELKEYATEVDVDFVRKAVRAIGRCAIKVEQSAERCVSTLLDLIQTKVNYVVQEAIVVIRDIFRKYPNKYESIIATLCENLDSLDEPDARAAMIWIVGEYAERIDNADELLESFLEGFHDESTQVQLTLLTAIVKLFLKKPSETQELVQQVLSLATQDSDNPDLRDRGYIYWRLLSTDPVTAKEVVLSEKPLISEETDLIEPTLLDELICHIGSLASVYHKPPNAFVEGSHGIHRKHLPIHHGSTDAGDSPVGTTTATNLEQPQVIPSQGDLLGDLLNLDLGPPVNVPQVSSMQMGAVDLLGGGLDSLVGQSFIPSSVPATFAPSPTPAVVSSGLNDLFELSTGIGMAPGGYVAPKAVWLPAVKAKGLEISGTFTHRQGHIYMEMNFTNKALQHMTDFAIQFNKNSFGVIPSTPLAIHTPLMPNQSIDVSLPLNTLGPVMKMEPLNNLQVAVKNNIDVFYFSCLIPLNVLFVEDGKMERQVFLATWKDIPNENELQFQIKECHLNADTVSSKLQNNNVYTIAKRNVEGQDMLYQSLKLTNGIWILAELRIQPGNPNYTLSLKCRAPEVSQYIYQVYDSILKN
Sequence of Beta-adrenergic receptor kinase 1 (Homo sapiens) (P25098 whole entry, looked up): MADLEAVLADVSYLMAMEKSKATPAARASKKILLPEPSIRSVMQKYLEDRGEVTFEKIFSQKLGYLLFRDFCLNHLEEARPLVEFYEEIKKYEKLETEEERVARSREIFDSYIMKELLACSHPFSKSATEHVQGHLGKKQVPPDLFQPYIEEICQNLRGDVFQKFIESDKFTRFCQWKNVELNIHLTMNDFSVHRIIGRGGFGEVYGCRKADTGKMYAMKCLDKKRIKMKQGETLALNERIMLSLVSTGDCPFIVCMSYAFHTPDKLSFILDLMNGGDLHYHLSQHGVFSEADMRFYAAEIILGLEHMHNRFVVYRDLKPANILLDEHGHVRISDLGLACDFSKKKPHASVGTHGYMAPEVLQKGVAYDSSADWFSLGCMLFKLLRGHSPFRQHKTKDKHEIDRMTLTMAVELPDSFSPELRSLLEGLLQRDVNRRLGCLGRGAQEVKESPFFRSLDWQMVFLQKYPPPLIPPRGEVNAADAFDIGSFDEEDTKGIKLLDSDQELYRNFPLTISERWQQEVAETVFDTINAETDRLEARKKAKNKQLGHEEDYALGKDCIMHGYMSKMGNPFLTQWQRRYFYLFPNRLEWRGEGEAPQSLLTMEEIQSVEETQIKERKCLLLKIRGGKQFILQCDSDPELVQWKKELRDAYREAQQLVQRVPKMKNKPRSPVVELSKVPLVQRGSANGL

| SMILES | percent of DMSO control GFP [1] | GFP response vs DMSO [2] | percent response of DMSO control [3] | GFP response vs DMSO [4] | GFP response, % of DMSO [5] | double positive events [6] [%] | vesicle binding response [6] | inhibition [7] | superoxide response (% of plate) [8] | aptamer binding inhibition [9] | response [10] | inhibition [11] | response [12] | binding (% of control) [13] | efflux inhibition (fraction of control) [14] | inhibition [15] | differentiation response [16] |
| --- | --- | --- | --- | --- | --- | --- | --- | --- | --- | --- | --- | --- | --- | --- | --- | --- | --- |
| Cc1ccc(/C(=C\CN2CCCC2)c2ccccn2)cc1 | 107% (inactive) | 104% (inactive) | 108% (inactive) | 88.2% (inactive) | 100% (inactive) | 57.7 | 146% (inactive) | 12.3% (inactive) | 106% (inactive) | 1% (inactive) | 7.2% (inactive) | -9.23% (inactive) | 0.97% (inactive) | 108% (inactive) | 0.01 (inactive) | -16% (inactive) | -19.2% (inactive) |
| CCNC(=O)C(Cc1ccccc1)NC(=O)OCc1ccccc1 (stereo not given) | 101% (inactive) | 103% (inactive) | 99.6% (inactive) | 117% (inactive) | 106% (inactive) | 62.5 | 367% (inactive) | 19.3% (inactive) | 112% (inactive) | 2% (inactive) | -19.9% (inactive) | 1.34% (inactive) | 0.55% (inactive) | 108% (inactive) | 0 (inactive) | 6% (inactive) | -12.9% (inactive) |
| COc1ccc2c(c1)[N+](C)(C)C(C)(C)C=C2C | 105% (inactive) | 96.2% (inactive) | 111% (inactive) | 90.1% (inactive) | 99.9% (inactive) | 70.1 | 953% (inactive) | 15.1% (inactive) | 103% (inactive) | 2% (inactive) | -8.39% (inactive) | -11.1% (inactive) | -1.92% (inactive) | 95.6% (inactive) | -0.04 (inactive) | 5% (inactive) | 12.9% (inactive) |
| O=C(NC(=S)Nc1nc(-c2ccccc2)cs1)c1ccco1 | 90.9% (inactive) | 132% (inactive) | 102% (inactive) | 85.3% (inactive) | 87.3% (inactive) | 55.7 | 164% (inactive) | 1.61% (inactive) | 110% (inactive) | 3% (inactive) | -23.9% (inactive) | 16.9% (inactive) | -1.38% (inactive) | 102% (inactive) | 0.12 (inactive) | 7% (inactive) | 5.73% (inactive) |
| CC(C)CN(C)Cc1c(C(=O)N2CCc3ccccc3C2)nc2ccc(Cl)cn12 | 105% (inactive) | 103% (inactive) | 107% (inactive) | 98% (inactive) | 105% (inactive) | 62.4 | 147% (inactive) | 8.29% (inactive) | 99.2% (inactive) | 0% (inactive) | -16.8% (inactive) | 20.6% (inactive) | -4% (inactive) | 104% (inactive) | 0.22 (inactive) | 11% (inactive) | -13.3% (inactive) |
| Cc1ccnc2c1NC(=O)c1cccnc1N2C1CC1 | 102% (inactive) | 98.3% (inactive) | 115% (inactive) | 98% (inactive) | 99.4% (inactive) | 66.5 | 295% (inactive) | 2.66% (inactive) | 108% (inactive) | 4% (inactive) | -1.22% (inactive) | -5.17% (inactive) | 0.42% (inactive) | 99.2% (inactive) | -0.17 (inactive) | 2% (inactive) | 2.2% (inactive) |
| C(=C\c1ccc2ccccc2n1)/c1ccccc1 | 102% (inactive) | 96.3% (inactive) | 98.6% (inactive) | 97.4% (inactive) | 93.2% (inactive) | 63.3 | 306% (inactive) | -27.7% (inactive) | 94.9% (inactive) | 3% (inactive) | 5.82% (inactive) | -3.54% (inactive) | 0.75% (inactive) | 105% (inactive) | -0.31 (inactive) | 114% (active) | -8.8% (inactive) |
| CN(C)CCCN1c2ccccc2Sc2ccc(C(F)(F)F)cc21 | 99% (inactive) | 106% (inactive) | 99% (inactive) | 115% (inactive) | 113% (inactive) | 60.5 | 196% (inactive) | 53.4% (active) | 88.6% (inactive) | -7% (inactive) | 26.6% (inactive) | 29.2% (inactive) | -0.19% (inactive) | 101% (inactive) | 0.25 (inactive) | 6% (inactive) | -18.8% (inactive) |
| c1ccc(-c2ccc(C(c3ccccc3)n3ccnc3)cc2)cc1 (stereo not given) | 99.8% (inactive) | 104% (inactive) | 101% (inactive) | 115% (inactive) | 111% (inactive) | 66.2 | 187% (inactive) | 8.25% (inactive) | 209% (inactive) | 7% (inactive) | 0.23% (inactive) | -14.1% (inactive) | 15.5% (active) | 101% (inactive) | -0.04 (inactive) | 0% (inactive) | -2.03% (inactive) |
| NC(=O)c1cccnc1 | 86.7% (inactive) | 121% (inactive) | 110% (inactive) | 79.8% (inactive) | 98.7% (inactive) | 45 | 242% (inactive) | 7.43% (inactive) | 111% (inactive) | 3% (inactive) | 8.79% (inactive) | -4.05% (inactive) | 1.76% (inactive) | 99.8% (inactive) | -0.28 (inactive) | 9% (inactive) | -1.64% (inactive) |
